Experimental data as given in ChEMBL document CHEMBL4303097 (2020).
The full ranking holds about 1,500 compounds; the median of “Inhibition index” is about 0.17, and the highest 2% start at about 1.3. The full list was thinned out, with the highest values kept by preference.

Tested on: SARS-CoV-2
Assay: Inhibition of cell viability relative to arbidol control (inhibition index > 1 indicates higher activity) measured by fluorescence (OD590nm) in Vero E6 cells infected with SARS-CoV-2 (strain BavPat1) at MOI 0.002 after 72hrs
Type: functional, Chlorocebus sabaeus, Vero C1008

| SMILES | Inhibition index |
| --- | --- |
| CN1C[C@H](CNC(=O)OCc2ccccc2)C[C@@H]2c3cccc4c3c(cn4C)C[C@H]21 [METERGOLINE] | -0.1165 |
| CC1(C)O[C@@H]2C[C@H]3[C@@H]4CCC5=CC(=O)C=C[C@]5(C)[C@H]4[C@@H](O)C[C@]3(C)[C@]2(C(=O)CO)O1 [DESONIDE] | 1.58 |
| COCCc1ccc(OCC(O)CNC(C)C)cc1.COCCc1ccc(OCC(O)CNC(C)C)cc1.O=C(O)C(O)C(O)C(=O)O (stereo not given) [METOPROLOL TARTRATE] | 0.03331 |
| CC[C@@H]([C@H](C)O)n1ncn(-c2ccc(N3CCN(c4ccc(OC[C@@H]5CO[C@@](Cn6cncn6)(c6ccc(F)cc6F)C5)cc4)CC3)cc2)c1=O.O | 0.639 |
| CN1[C@@H]2CC[C@H]1C[C@@H](OC1c3ccccc3CCc3ccccc31)C2.O=C(O)CC(O)(CC(=O)O)C(=O)O [DEPTROPINE CITRATE] | -0.3511 |
| CC(C(=O)[O-])c1cccc(Oc2ccccc2)c1.CC(C(=O)[O-])c1cccc(Oc2ccccc2)c1.O.O.[Ca+2] (stereo not drawn) [FENOPROFEN CALCIUM] | 0.03953 |
| Cc1ccc(C(=O)C(C)CN2CCCCC2)cc1.Cl (stereo not given) [TOLPERISONE HYDROCHLORIDE] | 1.172 |
| C/C(=C(/CCO)SSCC1CCCO1)N(C=O)Cc1cnc(C)nc1N.Cl (stereo not given) | 1.385 |
| C=CCc1ccccc1OCC(O)CNC(C)C.Cl (stereo not given) [ALPRENOLOL HYDROCHLORIDE] | 0.02886 |
| CC[C@]12CCCN3CCc4c(n(c5ccccc45)[C@@](O)(C(=O)OC)C1)[C@@H]32 [VINCAMINE] | 0.1041 |
| C[C@]12CC[C@H]3[C@@H](CCC4=CC(=O)CC[C@@]43C)[C@@H]1CC[C@@H]2C(=O)CO [DESOXYCORTICOSTERONE] | 0.868 |
| CC(O)C(=O)O.CCOc1ccc2nc3cc(N)ccc3c(N)c2c1 | 0.4974 |
| Cl.NC1CCN(c2nc3c(cc2F)c(=O)c(C(=O)O)cn3-c2ccc(F)cc2F)C1 (stereo not given) | 0.1095 |
| CC1(C)S[C@@H]2[C@H](NC(=O)[C@H](N)c3ccc(O)cc3)C(=O)N2[C@H]1C(=O)O [AMOXICILLIN] | 0.1371 |
| C[C@]12CCC(=O)C=C1C=C[C@@H]1[C@@H]2CC[C@@]2(C)[C@H]1CC[C@@]2(O)CCC(=O)[O-].[K+] [CANRENOATE POTASSIUM] | 0.2042 |
| CC(=O)[N-]S(=O)(=O)c1ccc(N)cc1.O.[Na+] [SULFACETAMIDE SODIUM] | 0.002362 |
| Br.COc1ccc2c3c1O[C@H]1C[C@@H](O)C=C[C@@]31CCN(C)C2 [GALANTAMINE HYDROBROMIDE] | 0.03283 |
| CN(C)CCc1c[nH]c2ccc(Cn3cncn3)cc12.O=C(O)c1ccccc1 [RIZATRIPTAN BENZOATE] | 0.7991 |
| COc1cccc(N(C)C(=S)Oc2ccc3c(c2)CCCC3)n1 [LIRANAFTATE] | 0.6869 |
| CC(=O)OCC(=O)[C@@]1(O)CC[C@H]2[C@@H]3CCC4=CC(=O)CC[C@]4(C)[C@H]3[C@@H](O)C[C@@]21C [HYDROCORTISONE ACETATE] | 0.145 |

| SMILES | Inhibition index |
| --- | --- |
| Cl.Oc1ccc2c3c1O[C@H]1[C@@H](O)CC[C@@]4(O)[C@@H](C2)N(CC2CCC2)CC[C@]314 [NALBUPHINE HYDROCHLORIDE] | 0.2089 |
| C=C1CC[C@@]2(O)[C@H]3Cc4ccc(O)c5c4[C@@]2(CCN3CC2CC2)[C@H]1O5.Cl [NALMEFENE HYDROCHLORIDE] | 1.653 |
| C[C@]12CC[C@@H]3c4ccc(O)cc4CC[C@H]3[C@@H]1C[C@@H](O)[C@@H]2O [ESTRIOL] | 0.6126 |
| CC(=O)OCC1=C(C(=O)[O-])N2C(=O)[C@@H](NC(=O)Cc3cccs3)[C@H]2SC1.[Na+] [CEPHALOTHIN SODIUM] | 0.1149 |
| Cl.N[C@@H]1CCCCN(c2c(F)cc3c(=O)c(C(=O)O)cn(C4CC4)c3c2Cl)C1 [BESIFLOXACIN HYDROCHLORIDE] | 0.08463 |
| CCN(CC)CCNC(=O)c1ccc(N)cc1.Cl [PROCAINAMIDE HYDROCHLORIDE] | 0.2557 |
| CN(C)CCCSC(=N)N.Cl.Cl | 1.382 |
| C[C@H]1O[C@H](O[C@H]2[C@H](O)[C@@H](O)[C@@H](O[C@H]3[C@H](O)[C@@H](O)C(O)O[C@@H]3CO)O[C@@H]2CO)[C@H](O)[C@@H](O)[C@@H]1N[C@H]1C=C(CO)[C@@H](O)[C@H](O)[C@H]1O (stereo partly drawn) [ACARBOSE] | 0.004156 |
| CC(=O)[C@H]1CC[C@H]2[C@@H]3C=CC4=CC(=O)CC[C@@]4(C)[C@@H]3CC[C@]12C [DYDROGESTERONE] | 0.5447 |
| CCC1(c2cccc(O)c2)CCCCN(C)C1.Cl (stereo not drawn) [MEPTAZINOL HYDROCHLORIDE] | 1.137 |
| CCOCCn1c(N2CCCN(C)CC2)nc2ccccc21.O=C(O)/C=C/C(=O)O.O=C(O)/C=C/C(=O)O [EMEDASTINE DIFUMARATE] | 0.1648 |
| CC(=O)N[C@@H](CC(=O)O)C(=O)N[C@@H](CCC(=O)O)C(=O)O [ISOSPAGLUMIC ACID] | 0.8884 |
| CCSc1ccc2c(c1)N(CCCN1CCN(C)CC1)c1ccccc1S2.O=C(O)/C=C\C(=O)O | -0.4349 |
| Nc1c2ccccc2nc2ccccc12 [AMINACRINE] | -0.2464 |
| Nc1ncnc2c1ncn2[C@@H]1O[C@H](COP(=O)(O)O)[C@@H](O)[C@H]1O.O | 0.1161 |
| C[C@]12CCC(=O)C=C1CC[C@@H]1[C@@H]2[C@@H](O)C[C@@]2(C)[C@H]1CC[C@]2(O)C(=O)CO [HYDROCORTISONE] | 0.1194 |
| CC[N+](C)(C)Cc1ccccc1Br.Cc1ccc(S(=O)(=O)[O-])cc1 [BRETYLIUM TOSYLATE] | 0.2627 |
| Cl.OC(c1cc(C(F)(F)F)nc2c(C(F)(F)F)cccc12)C1CCCCN1 (stereo not given) [MEFLOQUINE HYDROCHLORIDE] | -0.1263 |
| CC(Cc1ccccc1)NCCC(c1ccccc1)c1ccccc1.CC(O)C(=O)O (stereo not given) | -0.1094 |
| CC1=C(/C=C/C(C)=C/C=C/C(C)=C/C(=O)O)C(C)(C)CCC1 [TRETINOIN] | 0.999 |

| SMILES | Inhibition index |
| --- | --- |
| CC(C)(C)NCC(O)c1ccc(O)c(CO)c1 (stereo not given) [ALBUTEROL] | 0.0995 |
| CN(C)CCCN1c2ccccc2[S+]([O-])c2ccc(Cl)cc21 (stereo not given) [CHLOROPROMAZINE SULFOXIDE] | 0.938 |
| O=C(NC1CCN(CCCCC2(C(=O)NCC(F)(F)F)c3ccccc3-c3ccccc32)CC1)c1ccccc1-c1ccc(C(F)(F)F)cc1 [LOMITAPIDE] | -0.295 |
| N=C(N)NCCN1CCCCCCC1.N=C(N)NCCN1CCCCCCC1.O=S(=O)(O)O [GUANETHIDINE SULFATE] | 0.04902 |
| CCOC(=O)C(C)(N)Cc1cc(I)c(Oc2cc(I)c(O)c(I)c2)c(I)c1.Cl (stereo not given) | 0.3664 |
| CCCC1O[C@@H]2C[C@H]3[C@@H]4CCC5=CC(=O)C=C[C@]5(C)[C@H]4[C@@H](O)C[C@]3(C)[C@]2(C(=O)CO)O1 (stereo partly drawn) [BUDESONIDE] | 0.726 |
| CN1CCc2cccc3c2[C@H]1Cc1ccc(O)c(O)c1-3.CN1CCc2cccc3c2[C@H]1Cc1ccc(O)c(O)c1-3.Cl.Cl.O [APOMORPHINE HYDROCHLORIDE] | 0.4481 |
| CC(NCCc1ccc(O)cc1)C(O)c1ccc(O)cc1.Cl (stereo not drawn) [RITODRINE HYDROCHLORIDE] | 0.3972 |
| CN(C)[C@@H]1C(O)=C(C(N)=O)C(=O)[C@@]2(O)C(O)=C3C(=O)c4c(O)cccc4[C@@](C)(O)[C@H]3C[C@@H]12.Cl [TETRACYCLINE HYDROCHLORIDE] | -0.0001993 |
| C[C@]12CC[C@@H]3c4ccc(O)cc4CC[C@H]3[C@@H]1CC[C@@H]2O [ESTRADIOL] | 0.3797 |
| CC(C)OC(=O)CCC/C=C\C[C@H]1[C@H](CC[C@@H](O)CCc2ccccc2)[C@@H](O)C[C@H]1O | 0.1555 |
| CCCCOc1ccc(OCCCN2CCOCC2)cc1.Cl [PRAMOXINE HYDROCHLORIDE] | 0.1376 |
| COC(c1ccccc1)(c1ccccc1)C(Oc1nc(C)cc(C)n1)C(=O)O (stereo not given) | 1.459 |
| CC(=O)[C@H]1CC[C@H]2[C@@H]3CC[C@H]4C[C@H](O)CC[C@]4(C)[C@H]3C(=O)C[C@]12C [ALFAXALONE] | 0.7131 |
| Cl.Cl.Fc1ccc(C(OCCN2CCN(CCCc3ccccc3)CC2)c2ccc(F)cc2)cc1 | -0.1375 |
| CCC(=O)O[C@]1(C(=O)CCl)[C@@H](C)C[C@H]2[C@@H]3CCC4=CC(=O)C=C[C@]4(C)[C@@]3(F)[C@@H](O)C[C@@]21C [CLOBETASOL PROPIONATE] | 0.2335 |
| CCC(=O)O[C@]1(C(=O)SCF)[C@H](C)C[C@H]2[C@@H]3C[C@H](F)C4=CC(=O)C=C[C@]4(C)[C@@]3(F)[C@@H](O)C[C@@]21C [FLUTICASONE PROPIONATE] | 0.5757 |
| Cc1cccc(C)c1NC(=O)CC12CCCN1CCC2.Cl | 0.08672 |
| O=C1CN(/N=C/c2ccc(-c3ccc([N+](=O)[O-])cc3)o2)C(=O)[N-]1.[Na+] [DANTROLENE SODIUM] | 0.3986 |
| CC1(C)S[C@@H]2[C@H](NC(=O)C(C(=O)O)c3ccsc3)C(=O)N2[C@H]1C(=O)[O-].[Na+] (stereo not given in full) | 0.09416 |
